# Reference: PubChem BioAssay AID504332 (National Center for Advancing Translational Sciences (NCATS), 2011)
# Out of some 350,000 compounds screened, about 31,000 (8.9%) were called active. Not shown: some 15% with an inconclusive outcome. What follows is part of a selection rich in actives, with near analogues and random picks from the rest. Unmarked numbers belong to inactive results. Calls come from the whole dose curve; as a rule, active = well fitted inhibition curve with a large enough effect; inconclusive = small, poorly fitted or top-dose-only effect; inactive = no such curve, though single readings can be large or run the other way.
# Biological target: Histone-lysine N-methyltransferase EHMT2 (Homo sapiens) (UniProt Q96KQ7)
# Test: qHTS Assay for Inhibitors of Histone Lysine Methyltransferase G9a; note: nearly all actives have a fitted effect of over 75% in size
# Settings: G9a H3K9 monomethylation, AlphaScreen, 2 h; series mostly up to 59 µM; activity, negative = inhibition: at the top concentration
# Source text: Methylated lysines, on the N-terminal tails of histone proteins serve as epigenetic markers to recruit factors that can then modify local chromatin structure to lead to functional consequences. G9a and other members of the SUV39 family of the SET domain-containing superfamily of histone lysine methyltransferases (HMT) have been identified to specifically methylate Lys9 of histone H3 (H3K9). G9a catalyzes the mono- and di-methylation of H3K9 in mammalian euchromatic regions, where the resulting H3K9me2 is indicative of transcriptional repression. […] The inhibition of G9a will result in transcriptional activation and work synergistically with DNA methyltransferase and histone deacetylase inhibitors, to kill cancer cells. This qHTS assay for identification of G9a inhibitors is a chemiluminescence based AlphaScreen (PerkinElmer). Methylation of biotinylated-histone peptide is measured through specific antibody-based detection, in conjunction with streptavidin-coated donor and anti-IgG antibody-coated acceptor beads. The method is particularly well suited for detection of inhibitors acting by the desired histone peptide competitive mechanism and is applicable to testing other HMTs. Although AlphaScreen has significant advantages with its utility in a variety of epigenetic target assays, the primary screening data provided in this deposition should be used with caution due to the prevalence of screening artifacts. An AlphaScreen counterscreen is highly recommended to be run against any putative actives to eliminate non specific artifacts. Alternatively, one can use other AlphaScreen assays in PubChem to filter out promiscuous hits. Quinn et al. A chemiluminescence-based method for identification of histone lysine methyltransferase inhibitors. Mol Biosyst 6(5): 782-8. 2010. PMID: 20567762 [2] Baell,Holloway. New substructure filters for removal of pan assay interference compounds (PAINS) from screening libraries and for their exclusion in bioassays. J Med Chem. 53(7):2719-40. 2010. PMID: 20131845 NIH Molecular Libraries Probe Production Network [MLPCN] NIH Chemical Genomics Center [NCGC] Structural Genomics Consortium (SGC) NIH Grant: 5U54 MH084681-02
# To each well of a 1,536w plate, 2ul of HMT enzyme (final 20nM) were added, using a nanoliter dispenser. The G9a- and GLP-inhibitor BIX-01294 (CID: 25150857) are used as an intraplate control, with a 16-point titration in duplicate. A Kalypsys pin-tool transferred 23nl of library compound solution in DMSO to each well. Following a 15 min incubation of enzyme with compounds at room temperature, 1ul mixture of b-H3K9 peptide substrate (final 500nM) and SAM cofactor (final 20uM) were added. Reactions were allowed to proceed at room temperature for 2 hours. Methylated b-H3K9 peptide product was detected with 0.5 ug/mL rabbit polyclonal anti-monomethyl histone H3K9 antibody (Abcam Inc., Cambridge, MA) and 20 ug/mL each streptavidin-coated donor and anti-rabbit IgG acceptor AlphaScreen beads. Antibody and beads were added in a 1ul dispense, for a final volume of 4ul, and plates were incubated, protected from the light, for 10 min at room temperature. Microplates were then read on an EnVision multilabel plate reader using the 1,536 plate HTS AlphaScreen aperture (excitation time 80 ms, measurement time 240 ms).
# % is set by controls: 0 for no effect and ±100 for the full control effect; potency is the fitted concentration of half-maximal effect.
# Chain of Histone-lysine N-methyltransferase EHMT2 (Homo sapiens) (Q96KQ7 913-1193 limits assumed): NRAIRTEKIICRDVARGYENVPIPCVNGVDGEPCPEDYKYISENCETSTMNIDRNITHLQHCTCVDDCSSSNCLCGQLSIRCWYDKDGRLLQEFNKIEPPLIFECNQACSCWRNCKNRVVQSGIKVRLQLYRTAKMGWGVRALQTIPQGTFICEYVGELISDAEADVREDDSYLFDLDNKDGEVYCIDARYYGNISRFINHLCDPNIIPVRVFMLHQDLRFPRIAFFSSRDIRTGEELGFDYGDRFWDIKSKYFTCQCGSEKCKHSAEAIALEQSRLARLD
Compound,"activity, negative = inhibition",Potency
Cc1ccc(OCc2nc3ccccc3n2C)cc1,4.42% [at 0.501 µM],
CCOCCCNC(=O)C(NC(=O)CNC(=O)c1ccccc1)c1ccc(OC)cc1 (centres undefined),,15.8 µM (active)
O=C(Nc1ncccc1O)c1ccc(C(=O)c2ccccc2)cc1,-9.21% [at 0.501 µM],
O=C(Cn1c(-c2cccs2)cc2ccccc21)NCCc1ccc(Cl)cc1,8.69%,
C#CC(C)(CC)NC(=O)Cn1nnc(-c2ccc(OCc3c(F)cccc3Cl)cc2)n1 (centres undefined),-5.54%,
C/C(CC1CC(C)(C)OC1=O)=N/Nc1nc(-c2ccccc2)cs1 (centres undefined),,3.16 µM (active)
Cc1ccc(Cc2nc3ccccc3nc2SCC(=O)Nc2cccc(C(F)(F)F)c2)cc1,-0.77%,
COc1cc(C(=O)NCC(=O)NCCSc2ccc(Br)cc2)cc(OC)c1OC,10% [at 0.501 µM],
Cc1cccc(CSc2nnc(NC(=O)CSc3nnc(C)s3)s2)c1,15.2% [at 102 µM],
CCc1ccccc1NC(=O)c1sc2nc3c(cc2c1N)CN(Cc1ccccc1)CC3,-9.21%,
O=C(COC(=O)c1ccc(F)cc1F)Nc1ncccn1,,35.5 µM (active)
CC(=O)N1CCCc2cc(S(=O)(=O)N3CCC(C(=O)NCc4ccc(F)cc4)CC3)ccc21,22.6%,
COc1cc(/C=C(\C#N)c2nc3ccccc3[nH]2)ccc1O,,39.8 µM (active)
COc1ccc(CC(=O)N/N=C/c2cc([N+](=O)[O-])cc(Br)c2O)cc1,-16.6% [at 102 µM],
O=C(OCN1C(=O)c2ccccc2C1=O)/C(=C\c1ccco1)NC(=O)c1ccccc1,-8.62%,
Cc1cccc(NC(=O)Cn2c(=O)n(CCC(C)C)c(=O)c3cccnc32)c1,-1.53%,
CCN(C(=O)COC(=O)C1CCN(S(=O)(=O)c2ccc(C)c(C)c2)CC1)C1CCS(=O)(=O)C1 (centres undefined),7.98% [at 2.33 µM],
CSc1ccccc1C(=O)OCC(=O)N1CCN(C(C)=O)CC1,-3.84% [at 12.7 µM],
O=C(COc1ccc(Cl)cc1)N(Cc1ccco1)Cc1ccco1,-9.12%,
Cn1cccc1C(=O)N1CCc2ccccc2C1,,2 µM (active)
COC(=O)c1ccc(/C=N/OCC(=O)Nc2cc(F)ccc2F)cc1,16.3% [at 102 µM],
O=C(NCC(c1ccc2c(c1)OCO2)N1CCN(c2ccccc2)CC1)C(=O)Nc1ccccc1F (centres undefined),-25.1%,
O=C(Nc1ccccc1Cl)N1CCC(CN2CCCCC2)CC1,-2.61%,
N#Cc1ccc(C2=CC(=O)C[C@H](c3ccc(Cl)cc3)C2)cc1,-28.8% [at 0.501 µM],
Oc1c(CN2CCCC2)cc(COCc2ccccc2)c2cccnc12,-18% [at 12.7 µM],

Compound,"activity, negative = inhibition",Potency
Cc1cc(N=Nc2ccc3ccccc3c2)ccc1O,,35.5 µM (active)
CCOc1ccc(CNC(=O)c2ccc3c(c2)nnn3C2CCCC2)cc1,7.24%,
CCN(CC)C(CNC(=O)CSc1nnnn1-c1cccc(F)c1)c1ccco1 (centres undefined),5.11% [at 12.7 µM],
CCN(CC)CCOCCOc1ccc(Cl)c2ccccc12,-33.6% [at 102 µM],
CC1C(=O)Nc2ccc(S(=O)(=O)N3CCN(c4ccccc4F)CC3)cc2NC1=O (centres undefined),7.91% [at 102 µM],
Cc1cccc(NC(=O)CSc2nnc(CNC(=O)c3cccc(C)c3)n2-c2ccccc2)c1,-46.9%,
CCOC(=O)c1c(NC(=S)Nc2ccccc2)sc2c1CCN(C)C2,,44.7 µM (active)
COc1cc(OC)cc(-c2c(-c3ccc(F)cc3)c3cc(-c4ccc5cc[nH]c5c4)ccc3n2C)c1,26.5% [at 2.33 µM],
O=C(NC1CCN(Cc2ccccc2)CC1)c1ccc(Cn2c(=O)c3ccccc3n(Cc3cccc(F)c3)c2=O)cc1,5.83%,
Cc1sc2ncnc(N3CCC(C(=O)NNC(=O)c4ccc(F)cc4)CC3)c2c1C,-33.1%,
CC(Sc1nnc(-c2ccccc2F)n1C1CC1)C(N)=O (centres undefined),-3.42%,
CCn1cc(C(=O)N2CC=C(c3ccccc3)CC2)c(=O)c2ccc(C)nc21,,79.4 µM (active)
O=C(CCCCO)c1ccc(O)c(Cl)c1,1.29% [at 2.33 µM],
CCCNc1ncnc2c1c(-c1ccccc1)cn2-c1ccc(OCC)cc1,-35.9%,
CCOC(=O)c1cc(-c2ccc(OC)c(S(=O)(=O)Nc3ccc(OC)cc3OC)c2)on1,-24.5%,
CCOC(=O)C(Cc1ccccc1)NC(=O)CCc1c(C)nc2c(c(C)nn2-c2ccc(C)c(C)c2)c1C (centres undefined),1.4%,
CCN(CC(=O)Nc1cc(Cl)ccc1C)C(=O)CSCc1ccccc1,-2.77% [at 102 µM],
Cc1cccc(CSc2nc3ccncc3n2CC(=O)N(C)C2CCCCC2)c1,-1.35%,
COc1ccc(NC(=O)CN(C)C(=O)CC2CCCCC2)cc1,0.205% [at 102 µM],
CN(C)C1=NC[C@H](Cc2ccccc2)N1CCc1ccc(F)cc1,16.6% [at 2.33 µM],
CCN(CC)S(=O)(=O)c1ccc2c(c1)nc(CN(C)C(=O)Nc1ccc(Cl)cc1)n2C,1.45% [at 12.7 µM],
Cc1ccc(/C=N/NC(=S)Nc2cccc(S(=O)(=O)N(C)C)c2)o1,,50.1 µM (active)
CCn1c(=O)cc(SCC(=O)NCc2ccc3c(c2)OCO3)c2ccccc21,-1.7% [at 102 µM],
Cc1ccc(NN=Nc2nc3c([nH]2)c(=O)n(C)c(=O)n3C)cc1,,1.58 µM (active)
